The values that follow come from ChEMBL document CHEMBL3988442, “University of Dundee, Small-Polar-MMV Screening Library” (2021).

Structures are written as SMILES. For some of these results: Measured potencies and affinities stand elsewhere.

Design in all cases: scale not given: direction of the effect not stated beside the values
The target in experiment [1] is Protein translocase subunit SecA (Escherichia coli (strain K12)) (UniProt P10408). The experiment in a line: Assay to Identify E. coli SecA ATPase Inhibitors. Type of experiment: functional. The following applies: 30 µM.
Protein translocase subunit SecA (Escherichia coli (strain K12)), sequence (P10408 whole entry): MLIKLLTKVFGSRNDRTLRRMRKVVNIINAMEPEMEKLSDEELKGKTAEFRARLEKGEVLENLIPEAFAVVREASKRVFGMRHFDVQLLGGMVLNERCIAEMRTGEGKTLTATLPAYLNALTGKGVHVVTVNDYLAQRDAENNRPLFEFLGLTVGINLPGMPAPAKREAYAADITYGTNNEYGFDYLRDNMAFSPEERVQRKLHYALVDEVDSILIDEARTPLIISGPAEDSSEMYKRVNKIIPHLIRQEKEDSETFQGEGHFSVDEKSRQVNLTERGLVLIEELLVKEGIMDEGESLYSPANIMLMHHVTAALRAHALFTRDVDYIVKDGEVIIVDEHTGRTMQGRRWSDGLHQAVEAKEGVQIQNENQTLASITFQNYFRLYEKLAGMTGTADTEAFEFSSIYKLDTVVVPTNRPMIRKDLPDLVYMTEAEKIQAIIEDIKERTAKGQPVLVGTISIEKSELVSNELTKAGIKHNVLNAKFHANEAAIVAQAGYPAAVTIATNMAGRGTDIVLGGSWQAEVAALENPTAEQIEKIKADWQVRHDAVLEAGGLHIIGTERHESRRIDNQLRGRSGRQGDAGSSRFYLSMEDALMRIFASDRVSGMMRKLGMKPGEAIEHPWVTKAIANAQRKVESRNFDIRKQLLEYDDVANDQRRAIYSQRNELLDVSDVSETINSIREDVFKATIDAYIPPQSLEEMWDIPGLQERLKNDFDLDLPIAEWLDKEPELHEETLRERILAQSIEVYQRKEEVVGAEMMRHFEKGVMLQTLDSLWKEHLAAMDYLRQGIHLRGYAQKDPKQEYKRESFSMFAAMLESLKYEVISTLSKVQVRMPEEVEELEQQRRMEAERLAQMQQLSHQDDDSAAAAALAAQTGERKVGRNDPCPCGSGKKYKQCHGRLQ
For experiment [2], the target named is T1, Ubiquitin-activating enzyme e1, putative (Leishmania donovani (strain BPK282A1)) (UniProt E9BSI1).
T1 sequence (whole entry): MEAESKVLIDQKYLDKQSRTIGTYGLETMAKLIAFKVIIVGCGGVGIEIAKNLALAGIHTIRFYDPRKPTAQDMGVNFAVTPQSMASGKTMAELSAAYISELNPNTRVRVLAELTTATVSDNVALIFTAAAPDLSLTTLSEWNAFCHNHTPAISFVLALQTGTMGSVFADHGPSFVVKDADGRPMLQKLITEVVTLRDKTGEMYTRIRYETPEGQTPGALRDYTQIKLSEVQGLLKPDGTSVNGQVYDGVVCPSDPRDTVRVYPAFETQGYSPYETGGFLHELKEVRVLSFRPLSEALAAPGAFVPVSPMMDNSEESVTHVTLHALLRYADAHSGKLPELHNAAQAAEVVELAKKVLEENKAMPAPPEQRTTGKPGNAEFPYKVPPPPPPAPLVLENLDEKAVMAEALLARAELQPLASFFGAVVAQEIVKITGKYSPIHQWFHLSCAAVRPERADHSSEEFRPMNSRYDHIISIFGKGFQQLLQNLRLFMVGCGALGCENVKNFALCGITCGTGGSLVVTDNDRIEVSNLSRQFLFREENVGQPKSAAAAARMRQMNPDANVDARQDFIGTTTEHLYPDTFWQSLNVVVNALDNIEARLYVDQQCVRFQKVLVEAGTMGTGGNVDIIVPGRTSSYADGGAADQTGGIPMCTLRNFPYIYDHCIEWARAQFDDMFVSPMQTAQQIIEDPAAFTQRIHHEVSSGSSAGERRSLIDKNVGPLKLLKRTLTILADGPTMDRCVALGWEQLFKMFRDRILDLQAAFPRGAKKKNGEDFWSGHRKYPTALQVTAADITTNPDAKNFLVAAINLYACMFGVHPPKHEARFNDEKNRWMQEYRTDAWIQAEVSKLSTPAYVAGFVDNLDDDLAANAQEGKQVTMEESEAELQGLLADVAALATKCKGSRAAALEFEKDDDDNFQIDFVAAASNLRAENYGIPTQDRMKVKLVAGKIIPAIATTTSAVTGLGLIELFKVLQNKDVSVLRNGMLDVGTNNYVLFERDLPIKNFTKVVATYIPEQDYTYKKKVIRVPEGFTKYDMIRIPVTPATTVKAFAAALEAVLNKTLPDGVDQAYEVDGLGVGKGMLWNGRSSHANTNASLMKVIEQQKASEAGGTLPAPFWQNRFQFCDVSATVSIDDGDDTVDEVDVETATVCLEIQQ
Kind of experiment: Leishmania donovani Ubiquitin Activating Enzyme (LdE1). In kind it is functional. The note with it: 30 µM.

Experiment [3] concerns the target AMP-activated protein kinase, AMPK (Homo sapiens) (UniProt P54646+O43741+P54619+Q9UGJ0+Q9Y478+Q13131+Q9UGI9). The experiment in a line: AMP-dependent Kinase enzyme assay. An in vitro enzyme assay that detects ADP turnover that is directly proportional to AMPK activity. This uses naive AMPK that is activated during the assay with MK-8722. Type of experiment: functional. The following applies: 30 µM.

For experiment [4], the target named is Sialic acid-binding Ig-like lectin 9 (Homo sapiens) (UniProt Q9Y336). The experiment in a line: Hs-Siglec9 ALPHAscreen SOP 20170721. The note with it: 10 µM. A general note: In Alpha technology, singlet oxygen from a donor bead excites a nearby acceptor bead.
Sialic acid-binding Ig-like lectin 9 (Homo sapiens), sequence (Q9Y336 whole entry): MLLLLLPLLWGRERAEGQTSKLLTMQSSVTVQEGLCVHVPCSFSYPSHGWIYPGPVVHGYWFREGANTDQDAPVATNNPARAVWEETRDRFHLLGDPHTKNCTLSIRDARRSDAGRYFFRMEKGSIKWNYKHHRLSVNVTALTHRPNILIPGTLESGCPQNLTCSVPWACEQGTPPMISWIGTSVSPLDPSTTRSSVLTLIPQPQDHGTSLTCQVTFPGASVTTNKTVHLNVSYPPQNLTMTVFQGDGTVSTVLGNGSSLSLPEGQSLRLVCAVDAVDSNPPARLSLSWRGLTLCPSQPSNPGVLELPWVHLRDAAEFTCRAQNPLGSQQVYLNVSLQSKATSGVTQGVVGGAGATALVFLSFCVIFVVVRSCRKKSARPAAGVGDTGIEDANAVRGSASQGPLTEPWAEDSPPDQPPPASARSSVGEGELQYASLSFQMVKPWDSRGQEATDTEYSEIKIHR
The next experiment concerns Trypanosoma cruzi. Kind of experiment: Trypanosoma cruzi phosphomannomutase and mannose-1-phosphate guanylyltransferase assay. Type of experiment: functional. The following applies: 10 µM.
Experiment [5] addresses T2, Arginase-2, mitochondrial (Homo sapiens) (UniProt P78540).
T2 sequence (whole entry): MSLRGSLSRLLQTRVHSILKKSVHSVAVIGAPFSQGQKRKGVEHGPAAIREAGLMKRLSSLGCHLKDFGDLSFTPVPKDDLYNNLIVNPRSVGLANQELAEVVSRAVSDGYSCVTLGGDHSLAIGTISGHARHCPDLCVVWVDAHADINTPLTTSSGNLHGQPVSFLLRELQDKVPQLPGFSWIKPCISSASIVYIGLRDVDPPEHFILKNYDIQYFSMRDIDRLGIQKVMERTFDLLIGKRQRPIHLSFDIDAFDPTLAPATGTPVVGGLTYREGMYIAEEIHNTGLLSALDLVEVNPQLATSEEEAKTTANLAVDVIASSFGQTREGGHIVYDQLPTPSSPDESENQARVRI
The experiment in a line: in vitro enzyme assay to detect the production of urea directly proportional to the activity of Arginase II. Note: in the data most compounds retested in dose-response had high values. In kind it is functional. The following applies: 33.3 µM.

For experiment [6], the target named is T3, Proteasome subunit beta (Trypanosoma cruzi) (UniProt O96673).
T3 sequence (whole entry): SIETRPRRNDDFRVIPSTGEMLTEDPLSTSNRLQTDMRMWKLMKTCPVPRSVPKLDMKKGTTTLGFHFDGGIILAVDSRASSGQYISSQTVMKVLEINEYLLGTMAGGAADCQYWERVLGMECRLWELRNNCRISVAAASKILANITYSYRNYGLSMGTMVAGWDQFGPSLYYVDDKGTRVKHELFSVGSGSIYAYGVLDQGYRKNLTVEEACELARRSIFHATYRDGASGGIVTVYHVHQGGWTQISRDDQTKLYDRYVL
Kind of experiment: Trypanosoma cruzi proteasome chymotrypsin-like activity (TcProtChymo) assay. Note: in the data most compounds retested in dose-response had high values. Type of experiment: functional. The note with it: 9.37 µM.

For another experiment, the species on record is Homo sapiens. Kind of experiment: To identify inhibition of the IFN signalling (Jak-Stat) pathway via expression of an eGFP reporter gene under the control of an IFN-stimulated response element (ISRE) containing MxA promoter. The following applies: 30 µM. In kind it is functional.
Experiment [7] concerns the target T4, Tyrosyl-tRNA synthetase, putative (Trypanosoma cruzi (strain CL Brener)) (UniProt Q4DSP6).
T4 sequence (whole entry): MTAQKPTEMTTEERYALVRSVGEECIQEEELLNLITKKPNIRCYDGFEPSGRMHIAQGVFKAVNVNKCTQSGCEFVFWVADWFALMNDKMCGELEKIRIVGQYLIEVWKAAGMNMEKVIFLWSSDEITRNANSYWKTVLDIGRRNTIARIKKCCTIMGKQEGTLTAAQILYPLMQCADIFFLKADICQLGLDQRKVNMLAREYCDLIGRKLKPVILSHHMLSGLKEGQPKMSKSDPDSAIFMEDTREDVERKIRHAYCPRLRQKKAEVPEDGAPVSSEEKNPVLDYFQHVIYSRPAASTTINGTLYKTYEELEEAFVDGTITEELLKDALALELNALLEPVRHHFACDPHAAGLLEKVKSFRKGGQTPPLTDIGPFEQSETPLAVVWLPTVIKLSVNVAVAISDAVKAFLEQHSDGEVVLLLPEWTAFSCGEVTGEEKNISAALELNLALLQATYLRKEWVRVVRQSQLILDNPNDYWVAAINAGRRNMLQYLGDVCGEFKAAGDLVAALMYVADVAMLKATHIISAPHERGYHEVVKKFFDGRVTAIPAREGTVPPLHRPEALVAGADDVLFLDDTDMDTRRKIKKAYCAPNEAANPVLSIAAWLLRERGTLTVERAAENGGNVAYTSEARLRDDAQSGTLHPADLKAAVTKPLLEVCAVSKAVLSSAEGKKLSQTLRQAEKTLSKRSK
Kind of experiment: Trypanosoma cruzi tyrosyl tRNA synthetase (TcYRS) _High Tyrosine SOP. Note: in the data most compounds retested in dose-response had high values. The following applies: 30 µM. In kind it is functional.

For experiment [8], the target named is T4, Tyrosyl-tRNA synthetase, putative (Trypanosoma cruzi (strain CL Brener)). The experiment in a line: Trypanosoma cruzi tyrosyl tRNA synthetase (TcYRS) SOP. In kind it is functional. The note with it: 30 µM.
The target in experiment [9] is Chromo domain-containing protein 1 (Saccharomyces cerevisiae (strain ATCC 204508 / S288c) (Baker's yeast)) (UniProt P32657). Kind of experiment: ScCHD-1 Enzyme Inhibition Assay. Note: in the data most compounds retested in dose-response had high values. The following applies: 30 µM. In kind it is functional.
Chromo domain-containing protein 1 (Saccharomyces cerevisiae (strain ATCC 204508 / S288c) (Baker's yeast)), sequence (P32657 whole entry, the tested form may be a part): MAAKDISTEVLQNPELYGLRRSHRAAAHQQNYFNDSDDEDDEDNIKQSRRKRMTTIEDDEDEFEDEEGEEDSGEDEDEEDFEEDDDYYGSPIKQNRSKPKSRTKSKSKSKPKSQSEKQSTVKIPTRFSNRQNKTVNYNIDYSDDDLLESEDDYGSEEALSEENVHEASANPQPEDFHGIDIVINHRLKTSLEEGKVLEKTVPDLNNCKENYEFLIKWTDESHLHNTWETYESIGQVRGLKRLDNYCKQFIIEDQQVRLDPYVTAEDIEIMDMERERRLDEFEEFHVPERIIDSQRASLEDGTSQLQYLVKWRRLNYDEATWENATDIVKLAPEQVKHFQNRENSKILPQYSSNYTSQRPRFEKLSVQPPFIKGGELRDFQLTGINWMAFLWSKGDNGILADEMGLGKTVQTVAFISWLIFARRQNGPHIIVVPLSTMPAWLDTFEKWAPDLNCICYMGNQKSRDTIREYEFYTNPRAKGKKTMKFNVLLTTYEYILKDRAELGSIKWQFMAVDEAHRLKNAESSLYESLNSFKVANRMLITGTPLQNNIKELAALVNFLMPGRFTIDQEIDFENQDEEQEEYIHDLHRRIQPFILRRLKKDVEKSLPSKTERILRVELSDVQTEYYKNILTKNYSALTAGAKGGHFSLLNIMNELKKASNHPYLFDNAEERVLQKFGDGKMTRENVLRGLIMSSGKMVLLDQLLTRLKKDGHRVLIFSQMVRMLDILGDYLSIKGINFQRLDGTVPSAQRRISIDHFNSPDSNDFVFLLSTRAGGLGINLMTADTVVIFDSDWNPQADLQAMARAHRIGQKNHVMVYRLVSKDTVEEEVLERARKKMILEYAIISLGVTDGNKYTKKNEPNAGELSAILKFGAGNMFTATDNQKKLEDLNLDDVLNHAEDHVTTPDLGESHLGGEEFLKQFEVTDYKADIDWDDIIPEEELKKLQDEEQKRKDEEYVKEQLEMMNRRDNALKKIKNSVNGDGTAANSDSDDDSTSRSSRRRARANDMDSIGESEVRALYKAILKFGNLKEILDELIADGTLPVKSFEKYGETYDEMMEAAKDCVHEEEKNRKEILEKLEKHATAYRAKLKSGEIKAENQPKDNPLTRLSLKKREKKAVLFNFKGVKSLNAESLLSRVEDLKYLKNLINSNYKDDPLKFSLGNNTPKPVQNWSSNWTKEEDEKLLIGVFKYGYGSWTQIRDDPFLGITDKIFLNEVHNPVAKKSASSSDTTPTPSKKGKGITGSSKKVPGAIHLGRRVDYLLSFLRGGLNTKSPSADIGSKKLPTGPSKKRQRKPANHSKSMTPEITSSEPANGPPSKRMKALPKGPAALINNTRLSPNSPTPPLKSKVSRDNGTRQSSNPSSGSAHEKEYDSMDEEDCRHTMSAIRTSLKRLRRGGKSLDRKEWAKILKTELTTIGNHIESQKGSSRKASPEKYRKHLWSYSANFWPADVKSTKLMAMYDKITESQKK

On to `CC(C)c1cc(NCC(O)CO)n2nccc2n1` (stereo unspecified), for which the Percent Effect in experiment [1] was -2.58%; in experiment [2], 8.11%; in experiment [3] it was 0.503%; in [4], 25.3%; with Trypanosoma cruzi, 3.48%; in [5], 11.9%. For the same compound, the Percent Effect in [6] is 19.3%; in the experiment filed under Homo sapiens it was 9%; in experiment [7] it was 1.59%; in experiment [8] it was 12.2%; in experiment [9], -9.93%.

For the compound `COc1cc(CNC(=O)NCc2c(C)cc(C)[nH]c2=O)ccc1C`, the Percent Effect in experiment [1] was -6.17%; in experiment [2] it was 7.89%; in [3] it was -0.139%; in [4], 4.36%; in the experiment with Trypanosoma cruzi it was 5.64%; in [5], 1.15%. Moreover, the Percent Effect was 11.9% in experiment [6]; 6.94% in the experiment listed under Homo sapiens; 2.45% in [7]; 12.2% in experiment [8]; -9.57% in experiment [9].

As to `Cc1cnc(CN(C)C2CCN(CCc3ccccn3)CC2)cn1`, the Percent Effect is -1.96% in [1]; 13.5% in experiment [2]; -8.24% in experiment [3]; -5.72% in experiment [4]; 5.48% in the experiment with Trypanosoma cruzi; -3.88% in experiment [5]. For the same compound, the Percent Effect in [6] was 14.5%; in the experiment filed under Homo sapiens, 13.7%; in experiment [7], 7.92%; in experiment [8], 15.8%; in experiment [9], -6.34%.

As to `N#Cc1ccnc(N2CCN(Cc3cccc(F)c3)CC2)c1`, the Percent Effect is -3.54% in [1]; 18.9% in experiment [2]; -3.8% in experiment [3]; 19.9% in experiment [4]; 4.2% in the experiment with Trypanosoma cruzi; 3.23% in experiment [5]. In addition, the Percent Effect in [6] was 9.01%; in the experiment listed under Homo sapiens, 4.37%; in experiment [7], 4.3%; in [8] it was 16.1%; in experiment [9], -8.71%.

Take `CN(c1ccncn1)C1CC2(CCN(C(=O)CCc3cccs3)C2)C1` (stereo unspecified): the Percent Effect in experiment [1] is -3.27%; in experiment [2], 1.35%; in [3], 6.25%; in [4] it was 8.01%; in the experiment on Trypanosoma cruzi it was 5.34%; in experiment [5], -1.16%. The Percent Effect in experiment [6] is 1.87%; in the experiment filed under Homo sapiens, 39.7%; in [7] it was 5.38%; in experiment [8], 6.49%; in [9] it was -4.42%.

For `Cc1csc(CNC(=O)NCCc2ccc3c(c2)OCCO3)n1`, the Percent Effect in experiment [1] is -5.64%; in [2] it was 13%; in experiment [3], -2.69%; in experiment [4], -16.2%; with Trypanosoma cruzi, 7.93%; in experiment [5], -3.58%. Also, the Percent Effect in [6] was 13.5%; in the experiment listed under Homo sapiens it was 8.98%; in experiment [7], 4.76%; in [8], 23.5%; in [9], -17.6%.

With `CC1CN(CC(=O)NC(=O)NCc2ccccc2)CCO1` (stereo unspecified), the Percent Effect in [1] was -0.548%; in experiment [2], 15.8%; in [3] it was 0.54%; in experiment [4], -9.53%; with Trypanosoma cruzi, 3.21%; in experiment [5], -1.18%. Moreover, the Percent Effect in experiment [6] was 19.5%; in the experiment listed under Homo sapiens, 11.4%; in [7], 2.13%; in experiment [8], 7.79%; in experiment [9] it was -8.02%.

`O=C1COC2(CCN(Cc3cccs3)CC2)CN1c1ccccc1`: the Percent Effect in [1] was -2.08%; in experiment [2], 5.48%; in [3] it was 0.847%; in experiment [4], 2.36%; in the experiment on Trypanosoma cruzi, -1.39%; in [5] it was -2.4%. In addition, the Percent Effect in experiment [6] was 7.62%; in the experiment listed under Homo sapiens, -0.737%; in experiment [7] it was 3.12%; in experiment [8], 3.7%; in experiment [9], -0.651%.

`CN(C)C(=O)N1CCN(CCn2nc3ccccn3c2=O)CC1`: the Percent Effect in [1] is 0.243%; in experiment [2] it was 7.89%; in experiment [3], 0.915%; in experiment [4] it was -3.62%; with Trypanosoma cruzi, -6.13%; in experiment [5], 0%. The Percent Effect is 20.8% in [6]; 3.27% in the experiment filed under Homo sapiens; 6.38% in [7]; 5.2% in [8]; -5.93% in [9].

With `Cc1nc(CN2C(=O)COC3(CCN(Cc4nccs4)CC3)C2C)cs1` (stereo unspecified), the Percent Effect in experiment [1] is -1.57%; in experiment [2], 0%; in [3], -5.34%; in experiment [4] it was 5.68%; in the experiment with Trypanosoma cruzi it was 4.56%; in experiment [5], -4.39%. Besides, the Percent Effect in experiment [6] was 2.48%; in the experiment listed under Homo sapiens, -3.19%; in experiment [7] it was 6.25%; in [8], 13.6%; in experiment [9], -5.58%.

For `CCCc1nc(C)cc(N2CCC3(CCC(=O)N(CCOC)C3)CC2)n1`, the Percent Effect is -4.76% in experiment [1]; 10.8% in experiment [2]; -6.4% in [3]; -1.18% in [4]; -0.489% in the experiment with Trypanosoma cruzi; -0.744% in experiment [5]. Also, the Percent Effect in experiment [6] was 10.9%; in the experiment listed under Homo sapiens it was -7.21%; in experiment [7], 4.3%; in [8], 13.6%; in experiment [9] it was -3.56%.
